Screening results as filed in PubChem.
Compounds with a hit are over-represented: about 21% of the library has one in this group of screens.
ELG1 DNA repair – blocks ELG1-dependent DNA repair in HEK293T cells. Potency, µM (top dose mostly 46.1 µM), for inactives: at the top dose activity change, negative = inhibition, hits mostly inhibitors. HEK293T ELG1-luciferase reporter, luminescence, 16 h; DNA damage induced by 5-fluorouridine. 330,000 compounds, 2.3% hits; note: potency is the fitted concentration of half-maximal effect; nearly all actives have a fitted effect of over 55% in size
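DMSO vehicle served as the neutral condition. Each well held 2,000 cells given 5-fluorouridine plus compound; after 16 hr at 37 °C/5% CO2, ONE-Glo was added and luciferase measured 30 min later.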
RORg inh – ROR gamma (mouse) transcription inhibition; P51450; Drosophila S2 Gal4-RORgamma UAS-luciferase reporter, 20 h; Potency, µM (series often up to 53.6 µM), for inactives: at the highest dose activity change, negative = inhibition, actives largely listed as inhibitors; 310,000 compounds, 5.4% hits; AID 2551; note: potency is the fitted concentration of half-maximal effect; nearly all actives have a fitted effect of over 60% in size
Target sequence (P51450 whole entry, looked up, the tested form may be a part): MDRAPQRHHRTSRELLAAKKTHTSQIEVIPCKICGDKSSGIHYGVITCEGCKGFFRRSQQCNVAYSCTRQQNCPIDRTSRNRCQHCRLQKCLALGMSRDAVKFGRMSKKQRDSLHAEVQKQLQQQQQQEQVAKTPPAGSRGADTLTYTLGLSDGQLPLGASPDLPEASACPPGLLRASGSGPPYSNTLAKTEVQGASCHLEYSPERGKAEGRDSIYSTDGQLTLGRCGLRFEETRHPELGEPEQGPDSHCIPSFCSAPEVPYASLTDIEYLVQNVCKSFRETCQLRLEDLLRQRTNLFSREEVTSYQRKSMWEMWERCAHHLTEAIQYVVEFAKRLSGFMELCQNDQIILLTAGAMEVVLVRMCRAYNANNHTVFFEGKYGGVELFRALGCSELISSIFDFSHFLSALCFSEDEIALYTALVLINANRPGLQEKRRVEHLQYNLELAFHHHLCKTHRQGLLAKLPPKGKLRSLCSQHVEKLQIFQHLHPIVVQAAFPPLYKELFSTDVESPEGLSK
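Luminescence from a UAS-regulated Photinus luciferase reporter in stably transfected Drosophila Schneider cells is measured; decreased signal marks ROR gamma inhibition. Fusion expression is induced by 700 uM copper sulfate for 20 hr.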
VP16 counter – inhibits Gal4-VP16 luciferase reporter, ROR gamma counter-screen; AID 2546; 310,000 compounds, 3.5% hits; Potency, µM (series often up to 53.6 µM), for the others: at the highest dose activity, negative = inhibition, most hits filed as inhibitors; Drosophila S2 Gal4-VP16 UAS-luciferase, luminescence, 20 h;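 note: Gal4-VP16 expression switched on by copper sulfate through the metallothionein promoter; potency is the fitted concentration of half-maximal effect; nearly all actives have a fitted effect of over 50% in size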
DT40 TDP1 no CPT – qHTS for Inhibitors of human tyrosyl-DNA phosphodiesterase 1 (TDP1): qHTS in cells in absence of CPT. DT40 Tdp1-/- hTDP1 cells, no CPT, ATP luminescence, 48 h. Potency, µM (doses to about 46.2 µM), for inactives: top-dose activity change, negative = growth inhibition, usual class: inhibitors. 420,000 compounds, 15% hits. AID 686978, 2013; note: potency is the fitted concentration of half-maximal effect; nearly all actives have a fitted effect of over 55% in size
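No-CPT arm: Tdp1-/-;hTDP1 DT40 cells (400/well) plus compounds, incubated ≥48 hr at 37 °C. Readout CellTiter-Glo luminescence.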
IL1B secr inh – inflammasome signaling inhibition, IL-1 beta readout; THP-1 LPS/ATP IL-1B secretion, AlphaLISA, 16 h; active compounds read low; activity change, % at 57.5 µM; 360,000 compounds, 4.7% hits; in the data active = activity change below about -50%; inconclusive = mostly about -30% to -49%
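THP-1 cells pretreated 1 hr with compounds (up to 57.5 uM final), then stimulated with LPS (250 ng/mL final) plus ATP (1.25 mM final); secreted IL-1B measured by AlphaLISA after 16 hr, decreased signal indicating inhibition.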
DT40 TDP1 CPT – growth inhibition of DT40 Tdp1-/-;hTDP1 cells with camptothecin (screen for TDP1 inhibitors); chicken DT40 Tdp1-/-;hTDP1 cells + 20 nM CPT, ATP luminescence, 48 h; Potency, µM (titrated, usually from 46.2 µM), for the others: at the highest dose activity change, negative = growth inhibition, actives largely listed as inhibitors; 420,000 compounds, 12% hits; AID 686979; note: potency is the fitted concentration of half-maximal effect; nearly all actives have a fitted effect of over 55% in size
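Cell growth measured by CellTiter-Glo luminescence after a minimum 48 h, 37 C compound exposure with 20 nM CPT in Tdp1-knockout DT40 cells stably expressing hTDP1, seeded 400/well; qHTS titration format.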
The depositor's hits bear a star; ? = inconclusive; nt = no result given; [ ] = dose if it differs, or a comment. Unless noted, calls come from the whole dose curve; as a rule, active = well fitted curve in the direction sought with a large enough effect; inconclusive = small, poorly fitted or top-dose-only effect, or another doubt; inactive = no such curve, though single readings can be large; an effect the other way counts as inactive or inconclusive. % is set by controls: 0 for no effect and ±100 for the full control effect.

SMILES	ELG1 DNA repair	RORg inh	VP16 counter	DT40 TDP1 no CPT	IL1B secr inh	DT40 TDP1 CPT
CC(C)OC(=O)CC1C(=O)NCCN1C(=S)NC(=O)c1ccc(F)cc1 (stereo unspecified)	6%	3.2µM*	8.9µM*	?	17	-4%
CC(=O)/C=C/c1ccc(C)o1	18%	-10%	3%	?	11	16µM*
COc1ccc2c(c1)/C(=C/c1cc(OC)c(OC)c(OC)c1)C(=O)N2	nt	nt	nt	0.73µM*	-6	0.52µM*
O=C(CSc1ccc2ccccc2c1)N1CCN(c2ccc(O)cc2)CC1	?	1%	-18%	12µM*	25	13µM*
O=C(c1cc(=O)[nH]c2ccccc12)N1CCN(S(=O)(=O)c2ccc(Cl)cc2)CC1	23µM*	nt	nt	-28%	0	-17%
COc1ccc(S(=O)(=O)NCc2ccc3c(c2)CCN3C(C)=O)cc1OC	nt	nt	nt	?	nt	-29%
CC(C)c1ccc(NC(=O)CSc2nc(=O)n(Cc3cccnc3)c3c2CCC3)cc1	nt	nt	nt	26µM*	nt	?
CCc1cccc(NC(=O)CCS(=O)(=O)c2ccc(C)cc2)c1	nt	nt	nt	-24%	nt	?
CCn1c(=O)cc(OCC(=O)O)c2ccccc21	-5%	1%	2%	3%	22	4%
Cc1cccc(Nc2nc3c(c(=O)n(C)c(=O)n3C)n2Cc2ccccc2)c1	3%	-17%	-21%	-1%	14	-16%
CC(=O)N1N=C(c2ccncc2)CC1c1ccccc1O (stereo unspecified)	-8%	?	-15%	0%	106	11%
CC1c2ccccc2-c2ccccc2N1C (stereo unspecified)	nt	nt	nt	?	-3	-23%
CCOC(=O)c1ccc(NC(=O)CC2Nc3cccc4cccc(c34)NC2=O)cc1 (stereo unspecified)	nt	nt	nt	2.6µM*	nt	2.6µM*
COC(=O)c1c(-c2ccsc2)sc2ccc(-c3cc(OC)c(OC)c(OC)c3)cc12	9.2µM*	nt	nt	9.2µM*	1	?
N#CCC(=O)Nc1ccc(C(=O)NNC(=O)c2ccccc2-n2cccc2)cc1	5%	nt	nt	-7%	-3	-8%
CC(NC(=O)N1CCOCC1)c1ccccc1 (stereo unspecified)	-11%	1%	0%	13%	28	26%
O=C(Cc1c(F)cccc1Cl)N1CCCC1	3%	4%	1%	14%	22	-2%
COc1cc2oc(=O)cc(-c3cccc(-c4ccc(C(C)=O)cc4)c3)c2c(OC)c1OC	nt	16%	2%	nt	nt	nt
Cc1ccc(C(C(=O)NC2CCCC2)N(C(=O)CNC(=O)c2ccco2)c2ccccc2)o1 (stereo unspecified)	-1%	-18%	-14%	0%	-5	6%
COc1ccc(O[C@H]2C=C[C@@H](c3ccccc3)O[C@H]2COC(=O)N2CCCCC2)cc1	nt	?	-18%[10 µM]	nt	nt	nt
CN1CCN(CC(C)(C)NS(=O)(=O)c2ccc(Cl)cc2)CC1	8%	4%	-1%	?	-5	?
[O-][n+]1ccc(CC(O)(C(F)(F)F)C(F)(F)F)cc1	nt	nt	nt	-5%	-10	1%
COC(=O)CC1c2ccccc2C(Cc2ccc3c(c2)OCO3)=C(C)N1C(=O)OC (stereo unspecified)	nt	-6%	1%	nt	nt	nt
CCn1c(=O)cc(SCC(=O)NCc2cccc(Cl)c2)c2ccccc21	nt	nt	nt	9.2µM*	nt	?
CCOC(=O)[C@@H]1[C@H]2COc3ccccc3[C@@H]2N2C(=O)N(c3ccccc3)C(=O)[C@@]12C	6%	13µM*	-24%	-22%	26	-10%
SMILES	ELG1 DNA repair	RORg inh	VP16 counter	DT40 TDP1 no CPT	IL1B secr inh	DT40 TDP1 CPT
CCOC(=O)C1=C(C)NC(=O)NC1c1ccc(-c2ccc(Cl)cc2)o1 (stereo unspecified)	?	-21%	-7%	?	?	-10%
COc1cccc(C(NC(C)=O)c2nc(-c3ccc(C)c(C)c3)cs2)c1 (stereo unspecified)	nt	nt	nt	?	16	?
Cc1ccc(CNS(=O)(=O)c2ccc3c(c2)NC(=O)CS3)cc1	-8%	0%	-14%	15µM*	20	?
COc1ccc(NC(=S)NC(=O)/C=C/c2ccccc2)cc1	2%	7.1µM*	7.1µM*	?	-25	?
COc1ccccc1C(=O)C1CCCN(C(=O)c2cccc(Cn3cccn3)c2)C1 (stereo unspecified)	-11%	23%	16%	?	-1	?
CCOC(=O)N1CCN(C(=O)CSc2nnc(-c3cccc(OC)c3)o2)CC1	-27%	-14%	1%	23µM*	5	16µM*
CSc1ccc(CN(C)C(=O)CNC(=O)c2ccc3c(c2)OCO3)cc1	-10%	nt	nt	?	-13	-14%
COCCn1c(=O)[nH]c2cc(C(=O)NCCN3CCN(c4cccc(Cl)c4)CC3)ccc2c1=O	21µM*	-1%	-5%	3.3µM*	22	15µM*
O=C1C(Cl)=C(N2CCCC2)C(=O)N1c1ccccc1F	-5%	-45%[1.91 µM]	13%	9%	24	-14%
COc1ccc(N2CCN(C(=O)c3cc4c(s3)CCCCC4)CC2)cc1	-2%	nt	nt	?	36	21µM*
O=C(NCc1ccccc1F)C1CCN(c2nn3cc(-c4ccc(F)cc4)nc3s2)CC1	nt	nt	nt	2%	nt	-1%
Cc1ccc(-c2nn(-c3ccc(F)cc3)cc2C(=O)N(C)CC(=O)Nc2ccc(N3CCOCC3)cc2)cc1	?	nt	nt	15µM*	14	?
Cc1ccc(Nc2nnns2)cc1	4%	-42%	-16%	-35%	-19	-22%
CCCN1C(=O)/C(=C\C=C2/C=CN(CC)c3ccccc32)SC1=S	-2%	-7%	-14%	10µM*	-12	?
CSc1ncccc1C(=O)OCC(=O)c1cc(C)n(C)c1C	?	nt	nt	-30%	-9	-21%
COC(=O)/C=C1\OCc2ccccc21	nt	nt	nt	-6%	15	14%
Cc1ccc(S(=O)(=O)N2CCC(C(=O)Nc3ccc(S(=O)(=O)N4CCCC4)cc3)CC2)cc1	-12%	nt	nt	15µM*	-9	?
O=C(NCc1ccccc1)C(c1ccccc1)N(C(=O)c1csnn1)c1ccccc1 (stereo unspecified)	?	-18%	5%	18µM*	-8	?
CN(C)/C=C(\C#N)C(=O)N/N=C(\CC(=O)C(F)(F)F)c1ccco1	1%	4.5µM*	-19%[10 µM]	6%	10	12%
O=C(NCc1ccc(F)cc1)c1cc(C2CCCN(C(=O)CCCc3ccccc3)C2)on1 (stereo unspecified)	nt	nt	nt	?	?	23µM*
